High-throughput results deposited in PubChem by National Center for Advancing Translational Sciences (NCATS).
This is a sample that favours compounds with a hit; in the whole collection about 21% have one here.
NS1 inh – qHTS Assay for Inhibitors of Influenza NS1 Protein Function. Potency, µM (titrated, usually from 46.1 µM), for the others: at the top dose activity, positive = more growth. actives 0.4% (n = 270,000); calls by dose curve; note: potency is the fitted concentration of half-maximal effect; actives are rising curves; nearly all actives have a fitted effect of over 50% in size
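OD600 was taken as the measure of yeast growth restored by compound in an NS1-expressing S. cerevisiae strain. Cells had been washed out of glucose medium and diluted 1:100 into galactose -URA medium, pH 6.0.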
Pf growth 96h – Primary qHTS for delayed death inhibitors of the malarial parasite plastid, 96 hour incubation. P. falciparum luciferase reporter growth, 96 h. Potency, µM (top dose mostly 28.7 µM), for inactives: at the top dose activity change, negative = inhibition, most hits filed as inhibitors. actives 6.9% (n = 320,000). AID 504834, 2011; note: potency is the fitted concentration of half-maximal effect; % is set by controls: 0 for no effect and ±100 for the full control effect
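Luminescence readout: decreased luciferase signal marks inhibited growth of reporter-expressing P. falciparum in infected red cells (2% hematocrit, 0.05% parasitemia final), exposed to compound two generations (96 h, 37 C, 5% CO2).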
Shiga toxin inh – A qHTS for Small Molecule Inhibitors of Shiga Toxin. Vero cells, Shiga toxin protein synthesis inhibition reporter. inhibition, % at 38.7 µM. actives 9.2% (n = 290,000). AID 2315, 2010; in the data active = inhibition mostly above about 28%, no sharp cut-off; inactive = mostly below about 43%; note: 0% is about no effect
Pf growth 48h – Primary qHTS for delayed death inhibitors of the malarial parasite plastid, 48 hour incubation; P. falciparum luciferase growth in erythrocytes, 48 h; AID 504832, 2011; actives 5.9% (n = 310,000); Potency, µM (doses to about 28.7 µM), without a hit: top-dose activity change, negative = inhibition, hits mostly inhibitors; note: potency is the fitted concentration of half-maximal effect; % is set by controls: 0 for no effect and ±100 for the full control effect
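Growth was read as firefly luciferase luminescence after a 48 h, 37 C, 5% CO2 exposure of compounds to reporter-bearing P. falciparum cultures (0.1% parasitemia, 2% hematocrit final) in Albumax-supplemented RPMI 1640.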
CHX counter – Cycloheximide Counterscreen for Small Molecule Inhibitors of Shiga Toxin; cell reporter, cycloheximide protein synthesis inhibition counterscreen; max response, %; actives 12% (n = 300,000); AID 2314, 2010; in the data active = max response mostly above about 13%, no sharp cut-off; inactive = mostly below about 14%; note: read at 38.3 µM for the half of the compounds with a filed dose; 0% is about no effect
* hit, by the source's call; ? = inconclusive; nt = no result given; [ ] = another dose, or the depositor's remark. Unless noted, calls come from the whole dose curve; as a rule, active = well fitted inhibition curve with a large enough effect; inconclusive = small, poorly fitted or top-dose-only effect, or another doubt; inactive = no such curve, though single readings can be large or run the other way.

SMILES	NS1 inh	Pf growth 96h	Shiga toxin inh	Pf growth 48h	CHX counter
C#CCOCCOCCOCCNc1nc(N2CCN(C(=O)[C@H](CCC(=O)O)n3cc(C(N)Cc4ccc(O)cc4)nn3)CC2)nc(N2CCN(C(=O)[C@H](CCC(=O)O)n3cc(C(N)Cc4ccc(O)cc4)nn3)CC2)n1 (stereo partly specified)	1%	82%	-14	53%	-2
CCCc1cc(=O)oc2cc(C)cc(OCC(=O)NC3CC3)c12	4%	2.1µM*	-4	1.7µM*	-6
Cc1cccc(N2CCN(Cc3cn(C)nc3-c3ccccc3F)CC2)n1	1%	?	9	3%	-3
COc1ccc(NC(=O)C2CC(=O)OC2(C)C)cc1 (stereo unspecified)	8%	-11%	11	-17%	-4
O=C(c1cc(-c2cccnc2)nc2ccccc12)N1CCN(S(=O)(=O)c2cccs2)CC1	nt	13µM*	nt	12µM*	nt
Cn1nc(C(=O)NNC(=O)c2ccc(Cl)c(S(N)(=O)=O)c2)c2ccccc2c1=O	nt	18%	nt	-10%	nt
CCOC(=O)c1c(NC(=O)CSc2nnnn2-c2ccc3c(c2)OCCO3)sc(C)c1C	-1%	-21%	5	30%	12
CCCCCC(=O)Nc1cccc(C2=NOC3(C2)C[C@@H](C(N)=O)N(C(=O)CC(c2ccccc2)c2ccccc2)C3)c1 (stereo partly specified)	-11%	?	-9	-15%	-4
COc1ccc(C(C(C(=O)c2ccco2)N2CCOCC2)N2CCOCC2)cc1 (stereo unspecified)	-10%	-1%	23*	16%	23*
NNC(=O)CN1C(=O)Nc2ccc(Br)cc2C1c1ccccc1 (stereo unspecified)	?	73%	7	?	4
COc1cc(C2CC(=O)NC(SCC(=O)Nc3ccccc3C)=C2C#N)ccc1O (stereo unspecified)	2%	57%	-50	6%	-2
COCCNC(=S)Nc1cc2oc3ccccc3c2cc1OC	-18%	8%	18	?	16*
C/C(=N\NC(=O)Cn1nc(C)c([N+](=O)[O-])c1C)c1ccco1	2%	6%	-4	12%	-1
Cc1scc(C(=O)N/N=C/c2ccco2)c1C	-3%	85%	53*	147%	29*
O=C1COc2cc(S(=O)(=O)CCC(=O)N3CCCCC3)c(Cl)cc2N1	4%	66%	-4	-3%	-2
COc1ccccc1CNC(=O)Cc1ccc(C)cc1	-5%	?	38	20%	25*
CCOC(=O)c1ccc(N(C(=O)c2ccco2)C(C(=O)NC2CCCC2)c2ccncc2)cc1 (stereo unspecified)	-25%	32%	16	?	7
COc1ccc(-n2c(Cc3cccn3C)nnc2SCC(=O)Nc2cccc(F)c2)cc1	-17%	?	11	8.3µM*	15
O=C(C(c1ccccc1)N1CCOCC1)N1CCOCC1 (stereo unspecified)	12%	nt	-8	3%	3
CO/N=C(/C(=O)N[C@@H]1C(=O)N2C(C(=O)O)=C(CSC(=O)c3ccco3)CSC12)c1csc(N)n1 (stereo partly specified)	nt	13µM*	nt	?	nt
O=C(Nc1nc(-c2cccc([N+](=O)[O-])c2)cs1)c1cccc([N+](=O)[O-])c1C(=O)O	-2%	12%	24	10%	2
CC1(C)CCCC(C)(C)N1CC(O)COCCOc1ccc(Br)cc1 (stereo unspecified)	-8%	?	-7	5.9µM*	-4
COc1cccc(C(=O)Nc2ccccc2OC(F)(F)F)c1	2%	4%	15	14%	8
COc1ccc(-c2cc(C(=O)N3CC4(C)CC3CC(C)(C)C4)no2)cc1 (stereo unspecified)	-51%	?	-11	nt	-6
COc1ccccc1-n1c(SCC(=O)NCC2CCCO2)nc2c([nH]c3ccccc32)c1=O (stereo unspecified)	14%	-38%	12	0%	2
SMILES	NS1 inh	Pf growth 96h	Shiga toxin inh	Pf growth 48h	CHX counter
COc1ccc(Nc2nc(C)c3ccccc3n2)cc1	-16%	3.7µM*	135*	115%	27*
O=C1CC[C@H](OCc2ccccc2)CCN1[C@H](CSc1ccccc1)Cc1ccccc1	-36%	?	34*	?	27*
CCN(c1ccccc1)S(=O)(=O)c1cccc(C(=O)NCC(c2cccs2)N2CCOCC2)c1 (stereo unspecified)	nt	?	nt	15µM*	nt
COc1ccccc1N1CCN(S(=O)(=O)CCNC(=O)c2ccccc2Br)CC1	5%	12%	-5	15%	-1
CC(C)CC(NC(=O)OC(C)(C)C)c1cn([C@@H](CCCCNC(=O)OC(C)(C)C)C(=O)N2CCN(C(=O)OC(C)(C)C)CC2)nn1 (stereo partly specified)	8%	3.7µM*	-13	?	-1
O=C(O)CSc1c2c(nc3cc(C(=O)Nc4ccc(F)c(Cl)c4)ccc13)CCCC2	0%	1µM*	1	6%	17
COc1cccc(OC)c1C(=O)O/N=C(\N)c1ccncc1	-1%	12µM*	-11	?	23*
CC(C)CCn1c(=O)c2sccc2n2c(CCCC(=O)N3CCN(c4ccccn4)CC3)nnc12	1%	?	-11	?	-1
Cc1cc2nc(-c3ccc(NC(=O)C(C)C)cc3)oc2cc1C	?	nt	80*	300%	54*
